Values without a mark were called inactive. Inconclusive results are not listed. The source made the active and inactive calls. Unless noted, calls come from the whole dose curve.

Assay [1] can be described thus: Nuclear factor erythroid 2-related factor 2/antioxidant responsive element (Nrf2/ARE) small molecule agonists: qHTS cell viability counter screen in human keratinocytes (AID 1919968; active = well fitted cell-killing curve with a large enough effect in the repeat runs; note: nearly all actives have a fitted effect of over 55% in size; note: potency is the fitted concentration of half-maximal effect). Conditions: KeratinoSens HaCaT ARE cells viability, CellTiter-Fluor, 24 h; series mostly up to 92.4 µM. In short, it runs like this: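 Cells of the KeratinoSens line were plated at 1,500 per well and left for 5 h before compound transfer from DMSO stocks. After a 23 h incubation (37 C, 5% CO2), CellTiter-Fluor was added. Signal was taken as fluorescence intensity 1 h later.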
In general terms: In qHTS, concentration-response curves come from the screen itself.

Assay [2] in a line: Nuclear factor erythroid 2-related factor 2/antioxidant responsive element (Nrf2/ARE) small molecule agonists: luciferase reporter gene qHTS assay in human keratinocytes (AID 1919969). Note: nearly all actives have a fitted effect of over 35% in size. Note: potency is the fitted concentration of half-maximal effect. Conditions: KeratinoSens HaCaT ARE-luciferase, luminescence, 24 h; series mostly up to 92.4 µM.
For assay [3], the target named is Gonadotropin-releasing hormone receptor (Homo sapiens) (UniProt P30968). Description: Human gonadotropin-releasing hormone receptor (GnRHR) small molecule agonists, calcium flux assay in GnRHR-HEK293 cells (AID 1920063). Note: nearly all actives have a fitted effect of over 35% in size. Conditions: calcium flux fluorescence, agonist mode; series mostly up to 57.6 µM. In short, it runs like this: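 Compounds dissolved in DMSO are pin-transferred onto dye-loaded GnRHR-HEK293 cells, which were seeded 18 h before at 37 C/5% CO2. Calcium signal is read as fluorescence intensity at 1 s intervals for 3 min.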
Gonadotropin-releasing hormone receptor (Homo sapiens), sequence (P30968 whole entry, looked up): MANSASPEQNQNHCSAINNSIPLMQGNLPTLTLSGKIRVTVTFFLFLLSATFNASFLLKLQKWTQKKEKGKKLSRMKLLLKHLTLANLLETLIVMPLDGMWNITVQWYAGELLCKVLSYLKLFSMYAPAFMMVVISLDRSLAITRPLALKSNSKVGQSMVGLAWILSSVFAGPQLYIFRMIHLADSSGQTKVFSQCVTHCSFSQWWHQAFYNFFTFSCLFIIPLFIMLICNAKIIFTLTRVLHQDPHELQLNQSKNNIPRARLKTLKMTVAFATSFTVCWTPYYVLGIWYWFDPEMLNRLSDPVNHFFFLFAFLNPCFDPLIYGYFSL
(In general: Calcium assays in cells follow changes in intracellular calcium, usually with a dye or a luminescent sensor.)

A short description of assay [4]: G protein-coupled receptor (GPCR) small molecule agonists, calcium flux assay: HEK293 wild type cell line counter screen (AID 1920065). Conditions: HEK293 WT calcium flux, fluorescence, agonist mode; series mostly up to 57.6 µM. In short, it runs like this:
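Tox21 10K compounds, 15 concentrations each in triplicate, pin-transferred in DMSO onto dye-loaded cells; kinetic read at 480/540 nm for 3 min, 1 s intervals.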

A short description of assay [5]: p53 small molecule agonists, cell-based qHTS assay with human liver microsomes (AID 1963577).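 Note: p53 response element beta-lactamase reporter cells with liver microsomes plus NADPH.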 Conditions: HCT-116 p53RE-bla with human liver microsomes, ratio, 16 h; series mostly up to 66 µM. In short, it runs like this:
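Reporter activation was measured by LiveBLAzer fluorescence intensity in p53RE-bla cells, which had been exposed to compounds for 16 h at 37 C alongside 0.5 mg/mL human liver microsomes and 0.5 mg/mL NADPH (final concentrations).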

Assay [6] can be described thus: p53 small molecule agonists, cell-based qHTS assay with rat liver microsomes (AID 1963578). Conditions: HCT-116 p53RE-bla, beta-lactamase ratio, 16 h; series mostly up to 66 µM. The procedure, abridged: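 Compound in DMSO added to p53RE-bla cells 5 h post-plating; rat microsomes/NADPH 0.5 mg/mL final; 16 h, 37 C; LiveBLAzer 2 h RT.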
Assay [7] in a line: p53 small molecule agonists, cell-based qHTS assay with rat liver microsomes: qHTS cell viability counter screen (AID 1963580). Note: nearly all actives have a fitted effect of over 45% in size. Conditions: p53RE-bla HCT-116 + rat microsomes, ATP viability, 16 h; series mostly up to 66 µM. The procedure, abridged:
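Counter screen for cytotoxicity under metabolic activation: rat liver microsomes and NADPH, 0.5 mg/mL final each, added with compounds to p53RE-bla HCT-116 cells; 16 h at 37 C, then ATP luminescence read.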

The nature of assay [8]: p53 small molecule agonists, cell-based qHTS assay: qHTS cell viability counter screen (AID 1963581). Note: nearly all actives have a fitted effect of over 45% in size. Conditions: p53RE-bla HCT-116 viability, ATP luminescence, 16 h; series mostly up to 66 µM. The procedure, abridged:
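ATP content measured by luminescence in HCT-116 p53RE-bla cells treated 16 h at 37 C, same wells as the reporter screen.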

A short description of assay [9]: p53 small molecule agonists, cell-based qHTS assay (AID 1963582; active = well fitted activation curve with a large enough effect in the signal ratio in the repeat runs, not every such curve was filed as active; the % refers to the signal ratio). Conditions: HCT-116 p53RE-bla reporter, beta-lactamase FRET ratio, 16 h; series mostly up to 66 µM. In short, it runs like this: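 16 h compound exposure (37 C) of p53 response element–bla cells, preceded by 5 h recovery at 37 C/5% CO2; read-out via LiveBLAzer B/G FRET substrate, 2 h RT, fluorescence intensity.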

The target of assay [10] is 5-hydroxytryptamine receptor 2A (Homo sapiens) (UniProt P28223). Description: 5-hydroxytryptamine receptor 2A (HTR2A) small molecule antagonists, cell-based qHTS assay (AID 1963586). Note: nearly all actives have a fitted effect of over 45% in size. Conditions: HTR2A-CHO cells, DOI-induced calcium flux, fluorescence; series mostly up to 61.5 µM. The procedure, abridged:
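CHO cells stably expressing human HTR2A were plated for 18 h at 37 C, then loaded with calcium dye for 1 h. Compounds were preincubated 5 min at room temperature before DOI (4 nM solution) was added. Kinetic fluorescence was read for 3 min.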

For assay [11] the target is unchanged. The assay can be described thus: 5-hydroxytryptamine receptor 2A (HTR2A) small molecule agonists, cell-based qHTS assay (AID 1963587). Note: nearly all actives have a fitted effect of over 30% in size. Conditions: HTR2A-CHO cells, calcium flux fluorescence, agonist mode; series mostly up to 76.8 µM. In short, it runs like this: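 HTR2A-CHO cells, plated 18 h at 37 C/5% CO2, dye-loaded 1 h at 37 C; compounds in DMSO added by pin tool (agonist mode). Intracellular calcium flux read as kinetic fluorescence on FDSS over 2 min at 1 s intervals.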

The target of assay [12] is Muscarinic acetylcholine receptor M1 (Homo sapiens) (UniProt P11229). Description: Cholinergic receptor muscarinic 1 (CHRM1) small molecule antagonists, cell-based qHTS assay (AID 1963588). Note: nearly all actives have a fitted effect of over 40% in size. Conditions: CHRM1-CHO antagonist mode, calcium flux fluorescence; series mostly up to 61.5 µM. In short, it runs like this: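 Compounds were tested at 15 concentrations in three independent runs. Dye-loaded CHRM1-CHO cells were exposed 5 min at room temperature before stimulation by acetylcholine added at 50nM. Intracellular calcium was read kinetically on FDSS for 3 min.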
Muscarinic acetylcholine receptor M1 (Homo sapiens), sequence (P11229 whole entry, looked up): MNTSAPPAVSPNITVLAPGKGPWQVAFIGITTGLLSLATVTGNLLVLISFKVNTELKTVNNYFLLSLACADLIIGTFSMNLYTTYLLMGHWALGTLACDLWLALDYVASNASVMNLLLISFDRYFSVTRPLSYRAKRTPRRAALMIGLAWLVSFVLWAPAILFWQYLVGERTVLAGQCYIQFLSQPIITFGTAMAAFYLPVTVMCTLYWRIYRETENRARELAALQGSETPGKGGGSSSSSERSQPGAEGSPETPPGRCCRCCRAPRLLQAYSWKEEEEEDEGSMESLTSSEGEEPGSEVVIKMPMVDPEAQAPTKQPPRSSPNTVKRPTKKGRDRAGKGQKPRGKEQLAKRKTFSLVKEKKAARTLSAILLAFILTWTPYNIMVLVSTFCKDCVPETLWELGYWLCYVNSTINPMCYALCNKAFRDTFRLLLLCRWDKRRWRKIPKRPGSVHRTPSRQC

The target of assay [13] is Beta-2 adrenergic receptor (Homo sapiens) (UniProt P07550). Description: Adrenergic beta2 receptor (ADRB2) small molecule antagonists, cell-based qHTS assay (AID 1963592). Note: nearly all actives have a fitted effect of over 50% in size. Conditions: CHO-ADRB2 cells, isoproterenol-stimulated cAMP HTRF ratio, 0.5 h; series mostly up to 92.4 µM. In short, it runs like this: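 Assay format: CHO-ADRB2 cells, 18-20hr seeding at 37C/5% CO2, then compound plus 1nM isoproterenol agonist mix for 0.5hr RT. Homogeneous time-resolved fluorescence cAMP detection after 1hr, expressed as 665/615 nm ratio.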
Beta-2 adrenergic receptor (Homo sapiens), sequence (P07550 whole entry, looked up): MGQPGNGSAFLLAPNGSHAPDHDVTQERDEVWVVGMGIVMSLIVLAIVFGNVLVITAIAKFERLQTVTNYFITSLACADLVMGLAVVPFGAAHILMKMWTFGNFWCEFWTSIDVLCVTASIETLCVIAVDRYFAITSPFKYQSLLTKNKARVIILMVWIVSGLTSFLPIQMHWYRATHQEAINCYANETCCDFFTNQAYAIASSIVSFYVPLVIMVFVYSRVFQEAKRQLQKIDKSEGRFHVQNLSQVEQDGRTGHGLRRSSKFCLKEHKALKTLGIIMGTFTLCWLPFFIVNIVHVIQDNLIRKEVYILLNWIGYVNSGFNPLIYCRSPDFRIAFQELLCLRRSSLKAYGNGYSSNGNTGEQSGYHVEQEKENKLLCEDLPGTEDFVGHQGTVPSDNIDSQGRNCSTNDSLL

For assay [14], the target named is D(2) dopamine receptor (Homo sapiens) (UniProt P14416). The assay can be described thus: Dopamine D2 receptor (DRD2) small molecule agonists, cell-based qHTS assay (AID 1963594). Note: nearly all actives have a fitted effect of over 35% in size. Conditions: HEK293-DRD2 cAMP HTRF, agonist mode, 30 min; series mostly up to 92.4 µM. In short, it runs like this: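 HEK293 cells stably expressing DRD2 were cultured 24 h at 37 C, then given Ro20-1724 (0.1 mM final) and compounds for 10 min at room temperature. NKH477 (200nM) was then added for 30 min. cAMP was read by HTRF.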
D(2) dopamine receptor (Homo sapiens), sequence (P14416 whole entry, looked up): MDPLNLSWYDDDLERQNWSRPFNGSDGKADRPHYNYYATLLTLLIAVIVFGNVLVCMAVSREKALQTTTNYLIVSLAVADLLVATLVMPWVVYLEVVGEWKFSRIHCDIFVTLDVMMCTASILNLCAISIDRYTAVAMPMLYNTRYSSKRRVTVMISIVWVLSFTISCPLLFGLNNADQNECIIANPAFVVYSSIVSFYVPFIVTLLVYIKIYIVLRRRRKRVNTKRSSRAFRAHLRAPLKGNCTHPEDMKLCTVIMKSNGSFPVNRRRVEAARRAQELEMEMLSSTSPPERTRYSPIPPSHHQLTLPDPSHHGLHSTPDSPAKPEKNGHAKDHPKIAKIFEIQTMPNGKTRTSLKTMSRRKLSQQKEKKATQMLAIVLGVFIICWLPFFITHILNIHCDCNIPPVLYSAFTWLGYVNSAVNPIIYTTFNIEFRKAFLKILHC

Assay [15] shares this target. The assay can be described thus: Dopamine D2 receptor (DRD2) small molecule antagonists, cell-based qHTS assay (AID 1963595; active = well fitted inhibition curve with a large enough effect in the signal ratio in the repeat runs, with a control signal flat; the % refers to the signal ratio). Conditions: HEK293-DRD2 cAMP HTRF antagonist mode; series mostly up to 92.4 µM. The procedure, abridged:
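Human DRD2 antagonist qHTS measuring cAMP by HTRF. The cells are exposed to compound for 10 min, then to NKH477 (200 nM) and quinpirole (12 nM) for 30 min at RT, with Ro20-1724 (0.1 mM) present throughout.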

The target of assay [16] is Muscarinic acetylcholine receptor M1 (Homo sapiens) (UniProt P11229). The assay can be described thus: Cholinergic receptor muscarinic 1 (CHRM1) small molecule agonists, cell-based qHTS assay (AID 1963589). Note: nearly all actives have a fitted effect of over 35% in size. Conditions: CHRM1-CHO cells, agonist mode, calcium flux fluorescence; series mostly up to 76.8 µM. The procedure, abridged:
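Homogeneous fluorescence calcium flux, agonist mode. Human M1-expressing CHO cells; compound dosed at 15 concentrations, three independent runs; signal sampled every 1 sec.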

Assay [17] is described as follows: cAMP Responsive Elements (CRE) small molecule antagonists, cell-based qHTS assay (AID 1963591; active = well fitted inhibition curve with a large enough effect in the signal ratio in the repeat runs, not every such curve was filed as active; the % refers to the signal ratio; note: potency is the fitted concentration of half-maximal effect). Conditions: CRE-bla HEK293T, beta-lactamase FRET ratio; series mostly up to 92.4 µM. The procedure, abridged:
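First, CRE-bla HEK293T cells settled 18 h at 37 C. Next, compound and 0.25 uM final NKH477 were applied for 3 h. Last, LiveBLAzer B/G substrate was loaded for 2 h at room temperature.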

Assay [18] is described as follows: cAMP Responsive Elements (CRE) small molecule agonists, cell-based qHTS assay (AID 1963590). Conditions: CRE-bla HEK293T, beta-lactamase FRET ratio, 3 h; series mostly up to 92.4 µM. The procedure, abridged: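 HEK 293T cells stably bearing CRE-bla were plated at 2,000 cells per well and rested 18 h. Compounds, positive controls or DMSO were added for 3 h at 37 C. LiveBLAzer B/G substrate was then loaded for 2 h at room temperature.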

5-hydroxytryptamine receptor 2A (Homo sapiens), sequence (P28223 whole entry, looked up): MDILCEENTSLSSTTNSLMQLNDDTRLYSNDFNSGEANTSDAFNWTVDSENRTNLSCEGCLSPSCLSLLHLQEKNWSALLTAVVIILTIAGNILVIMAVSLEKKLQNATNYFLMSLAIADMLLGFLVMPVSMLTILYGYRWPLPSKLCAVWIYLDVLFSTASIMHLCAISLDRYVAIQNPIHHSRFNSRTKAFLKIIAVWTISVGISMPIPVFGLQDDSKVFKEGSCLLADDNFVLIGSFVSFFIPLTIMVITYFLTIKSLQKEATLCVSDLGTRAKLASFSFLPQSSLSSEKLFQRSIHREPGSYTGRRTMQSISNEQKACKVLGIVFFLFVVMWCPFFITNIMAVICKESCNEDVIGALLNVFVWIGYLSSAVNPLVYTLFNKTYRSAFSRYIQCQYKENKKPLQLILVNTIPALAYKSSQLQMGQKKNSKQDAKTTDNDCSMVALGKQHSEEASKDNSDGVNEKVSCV

On to `CC(C)(O)c1ccc(CNC(=O)c2cccnc2Oc2ccc(F)cc2)cc1`, for which the Potency entry in assay [1], in [2], in assay [3], in [5], in assay [6] and in assay [7] was “inactive” in each case. Further, the Potency entry in assay [8], in assay [9], in [10], in [11], in assay [12] and in assay [13] was “inactive” throughout. Moreover, the Potency entry in assay [14] and in [15] was “inactive” each time. Also, the outcome in [4] was inactive.
As to `O=C1OC(O)C(C(Cl)Cl)=C1Cl` (stereo not drawn), the Potency in [1] is 63 µM (active); in assay [2], 25.1 µM (active); in assay [17] it was 44.6 µM (active). Also, the Potency entry in assay [3], in assay [5], in [6], in [7], in [8] and in assay [10] was “inactive” throughout. Also, the Potency entry in assay [11], in [12], in assay [16], in assay [13], in assay [14] and in assay [15] was “inactive” in each case.
As to `CC(C)OC(=O)c1ccccc1`, the Potency result in assay [1], in assay [2], in assay [3], in assay [5], in assay [6] and in assay [7] was “inactive” in each case. In addition, the Potency result in assay [8], in assay [10], in assay [11], in assay [12], in assay [17] and in [13] was “inactive” each time. The Potency entry in assay [14] is “inactive”. Also, the result in assay [4] was inactive.
On to `COc1ccc(C)cc1[N+](=O)[O-]`, for which the Potency result in assay [1], in [2], in assay [3], in assay [5], in assay [6] and in assay [8] was “inactive” each time. For the same compound, the Potency result in assay [10], in assay [11], in [12], in assay [16], in [18] and in [13] was “inactive” in each case. In assay [14], the Potency result was “inactive”. Also, the outcome in [4] was inactive.

For the origin of these results see PubChem BioAssay (Tox21).
